The test system of this experiment is PPARg:RXRa 270nM:90nM, anti-RXR (NR concentration 270 nM, RXRa partner concentration 90 nM). As to the kind of experiment: PBM binding z-score (relative to random genomic background probes); higher = stronger binding; sequences stand for … in GC…GCGATTGACAGCGTAGAATGAAGG
The method, boiled down: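 Antibodies against each partner of ligand-free nuclear receptor dimers (one per run) detected binding on custom Agilent 4×180K protein-binding microarrays after 1 h incubation. The double-stranded probes had 34-nt variable regions carrying direct-repeat seeds, single-nucleotide variants, half-site ablations and random human genomic background sequences. Binding z-scores, from regression-normalized fluorescence, use the random background probes as reference.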
In turn, TCAGACACGTGAAGGTAACTCAGGTACGCAGTCG had a PBM binding z-score of 1.81.

CCTACTGGGCCATTCAAAGGTCATTGATCATATG displayed a PBM binding z-score of 4.03. Turning to CGTCAAAGTTCAAGGTAACGTATCAGAAAGCAGC, the PBM binding z-score amounted to 5.03.

Turning to CCGTGTAGGTTATGGGGCATTCAGGCAACGGTGA, the PBM binding z-score was 3.57. Under CGTCCAAGGTCAATGCTAGGTCCGTGAAAGCATT stands 3.97.

As for TCTTGTAGATCAAGCAGGTTACGAAAGCCTGAGT, the PBM binding z-score worked out at 1.34. In turn, ATCTCTAGGTAAAGTTCAGTGCAAGATCGATAGA showed a PBM binding z-score of 4.48.

As for AGTCAAAGTTCATCTAGGTGACGTAAGATATGCT, the PBM binding z-score amounted to 6.36. Under CGTCCAAGATCAGAGAGGTCAGTGAATGCCGAGT stands 0.581; under CAGCCTAGGTCAGAGCCAGTATAGGAGGAACGTT, 0.566. Under GCTAGCTGGTCAGTAAAAGGTCACACACCGGTCG stands 4.13; under TCTGCTAGCTCAACGATGGTCAGCTAATCTGCTA, 0.116; under AGAATGAGGTTATACGTAGATTAGGGAAGAAAGT, 2.4. Under TCTTGTAGATCAATTGAGGTTAAGAAAGTGCGCT stands 1.68; under GGAACGAGGGCAACTTGATAGCAGAGTTTGATGG, 1.28. Regarding TCGAGTAAGTTAGGGGCATTCAGAATGGCGTCGA, the PBM binding z-score stood at 0.338. Under CCTACTGGGCCAAAGGTCATTGCTTCCAATGCTC stands 9.77; under TTACCAAGGTGAAGATCGTTGATCCCTCTGTAGA, 0.958; under CCAGGCAGGTGAAAGGTAACTCAGTCTGGTACGC, 6.52.

As for CCTCGGAGGACAGAAGGTCAGAGGTGTCCGCTTT, the PBM binding z-score was 1.58. With GCGACTGGGGCAAAGCAGGTTACCATTAGGTTGG the figure was 1.39; with TCTCGGAGAACACGAAAGGTCAGAGCTCGACATC, 2.21.

(Values after the supplement of paper PMC6555819.)
